# Screens as filed in PubChem BioAssay.
# The full list was thinned out, with hits kept by preference.
# RMI FANCM FP = inhibitors of human RMI core complex binding to FANCM MM2; Fluorescence polarization, RMI core complex with F-MM2 peptide; hits give low values; 70,000 tested, 0.58% active; FP signal (polarization) at 33 µM; in the data active = FP signal below about 40
# * marks the source's active call; other numbers are inactive results; ! = not active in a repeat.
SMILES,RMI FANCM FP
CC(C(=O)c1ccc(-c2ccccc2F)cc1)N1CCN(c2ccc(C#N)cc2)CC1 (centres undefined),25*!
Nc1nc(Nc2ccccc2)nc(Nc2cccc(F)c2)c1[N+](=O)[O-],52
CC1CCc2oc3c(cc(NS(=O)(=O)c4ccc(Br)cc4)c4ccccc43)c2C1 (centres undefined),35
S=C(NN=C1CCCCCC1)Nc1cccc(Cl)c1,54
COc1cc(CSc2nc(CC(=O)Nc3nccs3)cs2)cc(OC)c1,58
CCCCNC(=O)/C(C#N)=C/N1CCN(c2cccc(C(F)(F)F)c2)CC1,77
Cn1c(-c2c(N)n(Cc3ccco3)c3nc4ccccc4nc23)nc2ccccc21,30
O=c1c2scc(-c3ccccc3)c2ncn1Cc1cc(=O)n2ccccc2n1,-6*
O=C(Nc1nc(-c2cc(Cl)sc2Cl)cs1)c1ccc([N+](=O)[O-])s1,28*
O=C(Cc1csc(SCc2ccc(Br)cc2)n1)NCc1ccccn1,27*
C=CCN1C(=O)C(C)(C)COc2cc(NS(=O)(=O)c3cc(OC)ccc3OC)ccc21,65
Clc1ccc2c(Nc3ccc4c(c3)OCO4)ccnc2c1,58
O=C1c2cccc3c([N+](=O)[O-])ccc(c23)C(=O)N1Cc1cccnc1,-13
Nc1cc(-c2ccc(Cl)cc2)nn1C1CCS(=O)(=O)C1 (centres undefined),70
CCC(=O)O[C@H]1[C@H](O[C@@H]2[C@@H](C)[C@H](O[C@H]3C[C@@](C)(OC)[C@@H](O)[C@H](C)O3)[C@@H](C)C(=O)O[C@H](CC)[C@@](C)(O)[C@H](O)[C@@H](C)C(=O)[C@H](C)C[C@@]2(C)O)O[C@H](C)C[C@@H]1N(C)C,62
O=C(Nc1nc(-c2cccs2)c(C(=O)C(F)(F)F)s1)c1cc(-c2ccccc2)nc2ccccc12,19*
CSc1ccccc1NC(=O)c1cc2nc(C)ccc2o1,58
Cc1ccc(C)c(S(=O)(=O)Nc2ccccc2F)c1,73
Cc1ccc(C)c(S(=O)(=O)n2cccn2)c1,63
O=C(Nc1ccc2c(c1)CN(C(=O)C1CC1)CC2)c1cccc(C(F)(F)F)c1,67
COc1ccc(S(=O)(=O)Nc2cc(-c3c(O)ccc4ccccc34)c(O)c3ccccc23)cc1,58
COc1ccc(N=Nc2cc(C)c3cc(C(C)C)ccc(C)c2-3)cc1,-11*
O=C1c2cccc3cc([N+](=O)[O-])cc(c23)C(=O)N1CCc1ccccn1,45
COC(=O)c1ccc(Cn2cnc(-c3ccc(F)cc3)cc2=O)o1,62
O=C1C(NS(=O)(=O)c2ccccc2)=CC(=NS(=O)(=O)c2ccc(F)cc2)c2ccccc21,58
SMILES,RMI FANCM FP
Oc1c(C=C2N=c3ccccc3=N2)sc(=S)n1-c1ccccc1F,23*
CC1CCc2c(sc(NC(=O)CCS(=O)(=O)c3ccc(F)cc3)c2C(N)=O)C1 (centres undefined),79
CCCCOc1ccc(C(=O)NCCc2ccc3c(c2)CCCN3C)cc1,65
COc1ccc(NS(=O)(=O)c2ccc(NC(C)=O)cc2)cc1,55
CCN1CCc2c(sc(NC(=O)CCS(=O)(=O)c3ccc(C)cc3)c2C(N)=O)C1,34*
COC(=O)c1sccc1N/C=C(\C#N)C(=O)c1cccc(CSc2ccc(Cl)cc2)c1,7*
C=CC(=O)Oc1ccc(N2C(=O)c3cccc([N+](=O)[O-])c3C2=O)cc1,58
O=C(Cn1nc2n(c(=O)c1=O)CCN2c1ccc(F)cc1)Nc1ccccc1C(F)(F)F,55
COc1ccc(-c2c(C#N)c(SCC(=O)c3ccc4c(c3)OCO4)nc3c2C(=O)CC(C)(C)C3)cc1,143
NC(=O)c1ccc[n+](CC(=O)c2ccc3c(c2)Cc2ccccc2-3)c1,71
CSc1scc2c1C(=O)/C(=C/N(C)C)CC2,33*
Oc1ccc(-c2[nH]ncc2Oc2ccccc2)c(O)c1O,31*
COC(=O)c1c(NC(=O)C(C)C)sc2c1CCN(Cc1ccccc1)C2,59
COC(=O)c1ccc(OCC(O)CN2CCN(CCN3C(=O)c4cccc5cccc(c45)C3=O)CC2)cc1 (centres undefined),56
COc1ccc(CC(=O)NCC(c2ccsc2)N2CCCC2)cc1 (centres undefined),64
COc1cc2cc(C(=O)O)cc(-c3ccc(C)cc3)c2cc1OC,60
COc1ccc(C(CC(=O)NCc2ccccc2)Sc2n[nH]c(-c3ccc(F)cc3)n2)cc1 (centres undefined),119
C=CCNC(=O)CSc1nc(C)c(CC)c(=O)[nH]1,64
Cc1[nH]n(-c2ccccc2)c(=O)c1C(=O)c1ccc(S(=O)(=O)N2CCOCC2)cc1,69
CC1(C)C(=O)CC[C@@]2(C)C1C[C@@H](O)[C@@]1(C)C3=CC(=O)O[C@@H](c4ccoc4)[C@]3(C)CCC21 (some centres undefined),62
O=C(CN1C(=O)/C(=C/c2ccco2)SC1=S)Nc1ccc(C(=O)O)cc1,64
COCCNC(=O)Cc1cn(Cc2ccc(F)cc2)c2ccccc12,65
Cc1ccc(-c2ccc(N3CCN(S(=O)(=O)c4ccccc4Cl)CC3)nn2)c(C)c1,80
CCOc1ccc(-c2cc(=O)n(CC(=O)Nc3ccc(Cl)cc3Cl)cn2)cc1,110
O=C(CCS(=O)(=O)c1ccc(F)cc1)Nc1ccc(-c2nc3ccccc3s2)c(O)c1,56
Oc1c(Cl)cc(Cl)cc1/C=N\NC(=S)Nc1cc(C(F)(F)F)cc(C(F)(F)F)c1,79
NC(=O)c1ccccc1NC(=O)Cc1csc(Nc2cccc(C(F)(F)F)c2)n1,66
